Screens deposited in PubChem by National Center for Advancing Translational Sciences (NCATS).
Tb PFK inh-1: inhibitors of T. brucei phosphofructokinase; O15648; AID 485367; T. brucei PFK, ADP-Glo luminescence; 0.17% of 330,000 active; Potency, µM (top dose mostly 57.5 µM), usual class: inhibitors; further: nearly all actives have a fitted effect of over 60% in size
Target sequence (O15648 whole entry, looked up): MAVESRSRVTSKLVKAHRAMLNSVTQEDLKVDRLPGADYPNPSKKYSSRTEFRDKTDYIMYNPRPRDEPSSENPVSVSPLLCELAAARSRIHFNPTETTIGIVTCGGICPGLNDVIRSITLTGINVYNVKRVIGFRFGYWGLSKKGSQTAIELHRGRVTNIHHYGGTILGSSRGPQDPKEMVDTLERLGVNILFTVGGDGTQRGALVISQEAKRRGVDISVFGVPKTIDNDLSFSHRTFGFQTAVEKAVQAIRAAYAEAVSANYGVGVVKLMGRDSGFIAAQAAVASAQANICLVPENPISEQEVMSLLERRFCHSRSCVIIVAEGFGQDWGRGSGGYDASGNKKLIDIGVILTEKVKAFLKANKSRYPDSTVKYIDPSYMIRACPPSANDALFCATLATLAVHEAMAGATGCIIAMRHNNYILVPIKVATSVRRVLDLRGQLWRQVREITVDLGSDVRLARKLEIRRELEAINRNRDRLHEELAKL
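ADP-Glo luminescence quantified ADP after 45 min at room temperature, with 1.25 nM T. brucei PFK, 0.1 mM ATP and 0.5 mM fructose-6-phosphate in pH 8.0 TEA buffer. qHTS titrations up to 57 µM; curves classified by quality.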
BCR signal inh: blocks chronic active B-cell receptor signaling; ABC-DLBCL IkBa-CBG/CBR reporter, luminescence ratio, 4 h; Potency, µM (titrated, usually from 46.1 µM), usual class: inhibitors; 0.05% of 340,000 active; AID 493014; active means well fitted inhibition curve with a large enough effect in the signal ratio, with a control signal flat, not every such curve was filed as active; inconclusive means small, poorly fitted or top-dose-only effect, or effect the other way, or a change in a side signal; the % refers to the signal ratio
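Doxycycline induced both beetle luciferases in TMD8 lymphoma cells; IKK-driven degradation limits the IkappaBalpha-fused green signal, while red luminescence normalises for cell number and nonspecific effects. Compounds tested up to 46 uM, 4 hrs.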
Pin1 inhibitor: blocks the human prolyl isomerase Pin1; Pin1 FP peptide displacement, HiFluor488, 10 min; Potency, µM (top dose mostly 115 µM), usual class: inhibitors; AID 504891; 0.009% of 390,000 active; active means well fitted inhibition curve with a large enough effect in the polarisation, with a control signal flat, not every such curve was filed as active; inconclusive means small, poorly fitted or top-dose-only effect, or effect the other way, or a change in a side signal; inactive means no such curve, though single readings can be large or run the other way; the % refers to the polarisation
Target sequence (Q13526 whole entry, looked up): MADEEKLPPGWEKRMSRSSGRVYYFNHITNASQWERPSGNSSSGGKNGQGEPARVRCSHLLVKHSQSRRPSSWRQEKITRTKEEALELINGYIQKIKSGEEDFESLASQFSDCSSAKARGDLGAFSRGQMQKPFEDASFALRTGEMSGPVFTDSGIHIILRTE
Tb PGK inh: blocks T. brucei phosphoglycerate kinase; P07378; PGK/GAPDH coupled, Kinase-Glo luminescence, 60 min; Potency, µM (top dose mostly 57.5 µM), actives largely listed as inhibitors; 0.043% of 380,000 active; further: nearly all actives have a fitted effect of over 60% in size
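Luminescent ATP detection (Kinase-Glo Plus) follows a 60-minute room-temperature incubation, with wells lacking PGK as controls. Buffer: 100 mM TEA (pH 7.6), 5 mM MgCl2, 0.01% Tween-20. Coupling enzyme GAPDH (100 nM final) supplies unstable 1,3-BPG in-well.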
ERG-DNA inh: ERG Ets/DNA interaction inhibition; P11308; fluorescence polarization, His-ERG Ets domain / labelled DNA; Potency, µM (highest dose often 76.9 µM), most hits filed as inhibitors; 0.028% of 370,000 active; AID 624246; active means well fitted inhibition curve with a large enough effect in the polarisation, with a control signal flat; inconclusive means small, poorly fitted or top-dose-only effect, or effect the other way, or a change in a side signal; inactive means no such curve, though single readings can be large or run the other way; the % refers to the polarisation;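 further: polarization taken with two DNA probes labelled with fluorescein and Texas red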
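His-tagged ERG Ets domain (1 uM in the protein solution; 300mM KCl, 50mM Tris-HCl, 1mM EDTA, 1mM DTT, pH 7.5) received compound, then a probe mix of 5 nM fluorescein-DNA and 100nM Texas-615-DNA. Fluorescence polarization was read for both dyes.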
Tb PFK KinaseGlo: Tb phosphofructokinase inhibition, orthogonal luminescence; shares compounds with Tb PFK inh-1; 47% of 1,100 active; Tb PFK enzyme, ATP depletion, Kinase-Glo Plus luminescence; Potency, µM (highest dose often 57.5 µM); AID 504636; calls by dose curve; further: nearly all actives have a fitted effect of over 60% in size
Tb PFK inh-2: validation of T. brucei phosphofructokinase inhibitors; purified T. brucei PFK, ADP-Glo luminescence, 45 min; shares compounds with Tb PFK inh-1; Potency, µM (doses to about 57.5 µM), hits mostly inhibitors; 41% of 1,100 active; further: nearly all actives have a fitted effect of over 60% in size
A number is an active result; - = inactive; ? = inconclusive; . = no result shown; [ ] = another dose, or the depositor's remark. An excerpt weighted towards active compounds, which were near 0.25% of everything screened. Unless noted, the call rests on the fitted dose curve; in most records, active means well fitted curve in the direction sought with a large enough effect; inconclusive means small, poorly fitted or top-dose-only effect, or another doubt; inactive means no such curve, though single readings can be large; an effect the other way counts as inactive or inconclusive.

SMILES | Tb PFK inh-1 | BCR signal inh | Pin1 inhibitor | Tb PGK inh | ERG-DNA inh | Tb PFK KinaseGlo | Tb PFK inh-2
CC(=O)Nc1sc2c(c1-c1nc3ccccc3s1)CNCC2 | . | . | - | . | . | . | .
Cc1nc([N+](=O)[O-])c(Br)n1Cc1ccc(Cl)c(Cl)c1 | 21µM | ? | - | - | - | ? | ?
CCc1nnc(NS(=O)(=O)c2ccc(NC(=S)NC(=O)/C=C/c3ccc(OC)cc3)cc2)s1 | ? | - | - | ? | - | ? | ?
N#Cc1cccc(NS(=O)(=O)c2ccc3c(c2)CCC(=O)N3)c1 | . | . | - | . | . | . | .
C[C@H](NC(=O)C1CCN(S(=O)(=O)c2ccccc2)CC1)C(=O)NCc1ccc(Cl)c(Cl)c1 | 27µM | ? | - | - | - | 21µM | ?
O=S(=O)(c1ccc2c(c1)OCCO2)N1CCN(S(=O)(=O)c2cccc(Cl)c2F)CC1 | . | . | - | . | . | . | .
O=C(NCC1CCN(Cc2cccc(Cl)c2)CC1)Nc1ccc(F)c(Cl)c1 | . | . | - | - | - | . | .
NCCCN(Cc1ccccc1)c1ccc(Br)cn1 | . | . | - | . | . | . | .
CN1C(=S)SC(N(O)C(=O)Nc2ccc(Cl)c(Cl)c2)C1(C)C (stereo unspecified) | ? | - | - | - | - | ? | ?
CC(C)(C)c1cc(C(=S)N2CCN(CCO)CC2)cc(C(C)(C)C)c1O | 30µM | - | - | - | - | 12µM | 24µM
O=C(NCc1ccccc1)[C@]1(C(F)(F)F)C[C@H](CCC2CCCCC2)CCCO1 | . | . | - | . | . | . | .
N#C/C(=C/c1ccc(O)c(O)c1)C(=O)NCc1ccc(Cl)cc1 | ? | ? | - | - | - | ? | -
CN1CCN(c2cccc(CNc3nn4c(=O)c5ccccc5nc4s3)c2)CC1 | . | . | - | . | . | . | .
COc1ccc(N2CCN(Cc3nc(-c4ccccc4)no3)CC2)cc1 | 24µM | - | - | - | - | - | -
O=C(NCC1CCN(Cc2cccc(Cl)c2)CC1)Nc1ccc(Cl)cc1 | ? | ? | - | - | - | ? | ?
C[C@H](NC(=O)C1CCN(S(=O)(=O)c2ccccc2)CC1)C(=O)NCc1cccc(Cl)c1 | - | - | - | - | - | . | .
N#C/C(=C/c1cccc(O)c1)C(=O)NCc1ccc(Cl)cc1 | - | ? | - | - | - | . | .
S=C(NCc1ccco1)N1CCN(c2ccccn2)CC1 | - | - | - | - | ? | . | .
Cc1ccc(C(=O)NCc2ccc(Cl)c(Cl)c2)o1 | 11µM | - | - | - | - | 6.7µM | 24µM
Nc1nonc1C(=O)N/N=C/c1ccc(-c2ccc(Cl)c(C(=O)O)c2)o1 | ? | ? | - | - | - | - | ?
CCOC(=O)Cn1c(=N)n(CCOc2ccc(Br)cc2)c2ccccc21 | - | - | - | - | - | . | .
O=C1NC(c2ccc(Cl)c([N+](=O)[O-])c2)Nc2ccccc21 (stereo unspecified) | 21µM | - | - | - | - | 24µM | 13µM
O=S(=O)(O)Sc1ccccc1 | . | . | . | - | . | . | .
O=[S+]([O-])(c1cc2ccccc2o1)N1CCN([S+](=O)([O-])c2c(F)cccc2F)CC1 | . | . | - | . | . | . | .
Cc1ccc(NC(=S)Nc2ccc(Cl)c(Cl)c2)c(OC(F)F)c1 | 5.4µM | - | - | - | - | ? | ?
SMILES | Tb PFK inh-1 | BCR signal inh | Pin1 inhibitor | Tb PGK inh | ERG-DNA inh | Tb PFK KinaseGlo | Tb PFK inh-2
Nc1nonc1C(=O)N/N=C/c1ccc(Br)o1 | - | - | - | - | -[15.4 µM] | . | .
N#Cc1nc(NCCO)nc(Nc2ccccc2)n1 | . | . | - | . | . | . | .
O=c1[nH]c(=O)n(Cc2ccco2)c(O)c1C=NCc1cccs1 | . | . | - | - | - | . | .
Cc1ccc(S(=O)(=O)CCC(=O)c2cccc([N+](=O)[O-])c2)cc1 | 13µM | ? | - | - | - | 21µM | ?
Cc1cc(C)c2c(=O)n(CC(=O)NC3CCCC3)sc2n1 | 6µM | ? | - | - | - | ? | 5.4µM
CCOC(=O)Cn1c(=N)n(CCOc2cccc(C)c2)c2ccccc21 | 13µM | - | - | - | - | 11µM | 13µM
O=C(Nc1n[nH]c(=S)s1)c1ccco1 | ? | - | - | - | - | 5.4µM | 12µM
O=[N+]([O-])c1ccc(Cc2ccccn2)c([N+](=O)[O-])c1 | . | . | - | - | - | . | .
C=C(C)C(=O)Nc1cccc(C2=NOC3(C2)C[C@@H](C(N)=O)N(C(=O)c2ccc(Cl)cc2)C3)c1 (stereo partly specified) | 9.5µM | - | ? | 2.2µM | - | 0.67µM | 0.95µM
Cc1c(C(=O)Nc2nc(-c3ccccn3)cs2)oc2ccccc12 | ? | - | - | - | - | 19µM | 30µM
CC(=O)N1CCCc2cc(S(=O)(=O)Nc3ccc(C)c(C)c3)ccc21 | . | . | - | . | . | . | .
Nc1c(/C=C2/C=CC(=O)C(O)=C2)c(=O)nc2sc(CC(=O)N3CCCCC3)nn12 | 19µM | - | - | ? | - | 2.7µM | 3.8µM
COCC(=O)Nc1sc2c(c1C(=O)OC)CCCC2 | - | ? | - | - | - | . | .
N#Cc1sc(NCc2cccc(Cl)c2)nc1Cl | ? | - | - | - | - | 19µM | 30µM
O=C(Nc1cccc2cccnc12)c1ccc(Br)cc1 | . | . | - | . | . | . | .
